± gives the standard deviation.
system: EfPiwi piRISC loaded with piRNA #1 (26 nt); test: pre-steady-state target cleavage rate (min^-1); auxiliary factor: 500 nM Ephydatia muelleri Gtsf1; guide: piRNA #1 5'p-UGAGGUAGUAGGUUGUAUAGUAUCCA; MIWI and MILI are mouse PIWI proteins and EfPiwi is from a freshwater sponge; tags in brackets are library labels; higher = faster piRNA-guided slicing of the target
How it was run: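 Cleave-'n-Seq used a transcribed, DNA-blocked target RNA library at 0.1 nM and active affinity-purified piRISC with one synthetic guide at 1 nM, with or without 500 nM GTSF1 partner protein, in HEPES–potassium acetate buffer at 33 °C for 0–8 or 0–960 min. Uncleaved targets were sequenced and normalised to depth and to weakly complementary targets, and three trials were pooled with k3 capped at 0.0001 min^-1. The pre-steady-state cleavage rate was estimated by a burst-and-steady-state fit.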

Sequence	pre-steady-state target cleavage rate
GGAGACCUAACUAUACAACCUUCUACCUCA	0.00554 ± 0.0031
GGAGUCGAUACUAUACAACCAACUACCUCA	0.00517 ± 0.002
GGAGACGAUACAAUACAACCUACUACGUCA	0.00361 ± 0.0032
GGAGUGGAUACUAUACAACCUACUUCGUCA	0.00391 ± 0.0021
GGAGAGGAUAGUAUACAACCUACUACCACA	0.00287 ± 0.002
GGAGACGAUCUAUACAACCUACUACCUCA	0.0198 ± 0.01
GGAGUGGAUUCUAUACAACGUACUACCUCA	0.00313 ± 0.0019
GGAGACCAUACUAUACAACCACUACCUCA	0.00558 ± 0.0034
GGAGACCUAACUAUACAACCUAUUACCUCA	0.00738 ± 0.0043
GGAGUGGAUACUAUACAACCUAGAUCCUCA	0.00311 ± 0.0016
GGAGAGGAUACAAUACAACGUACUACCUCA	0.00326 ± 0.002
GGAGACCAUACUAUACAACCAACUACCUGA	0.00258 ± 0.0022
GGAGACCUAUGAUAACAACCUACUAGCACA	< 0.0001
GGAGACGAUACUAUACAACCUACAUCCUCA	0.00353 ± 0.0014
GGAGACCUAACUAUACAACCUAGUAGCUCA	0.00484 ± 0.0035
GGAGUGGAUACUAUACACACCUACUACCUCA	0.0105 ± 0.005
GGAGAGGAUACUAUACACACCUACUACCUCA	0.00541 ± 0.0039
GGAGUGGAUACUAUACAAUCCUACUACCUCA	0.0124 ± 0.0065
GGAGAGGAUACUAUACAACCUAGAACCUCA	0.00379 ± 0.0022
GGAGUGGAUAGUUUACAACCUACUACCUCA	0.00446 ± 0.0033

Sequence	pre-steady-state target cleavage rate
GGAGACCUAUGAUAUGUUCCUACUACUCUCA	< 0.0001
GGAGAGGAUACUAUACAACCUACUUCGUCA	0.00697 ± 0.0031
GGAGAGGAUAGUAUACAACCAACUACCUCA	0.00242 ± 0.0023
GGAGACCUUACUAUACAACGCUACUACCUCA	0.00566 ± 0.0038
GGAGACCUAACUAUACAACCUAGUACCACA	0.00588 ± 0.0049
GGAGAGCAUACUAUACAACCUACUACCACA	0.00318 ± 0.0021
GGAGAGGAUACUAUACAACCUUACUACCUCA	0.00845 ± 0.0045
GGAGACGAUACUAUUCAACCUACUAGCUCA	0.0042 ± 0.002
GGAGUGGAUACUAUACAACCUUCUACCUGA	0.00359 ± 0.0018
GGAGACCAUACUAUACAAUCCUACUACCUCA	0.00501 ± 0.0032
GGAGACCUAACUCAUACAACCUACUACCUCA	0.0159 ± 0.0089
GGAGACCUAUGAUAUGUACCUUCUACCUGA	< 0.0001
GGAGAGGAUACUAUACAACCUACAACCUGA	0.00332 ± 0.0014
GGAGACGAUACUAUACAACCUACUAGGAGA [g6:g24:cont:t1A]	0.00317 ± 0.0021
GGAGACGAUACUAUACAACCUAGUACGUCA	0.00328 ± 0.0016
GGAGAGGAUACUAUACAACCUACAUCCUCA	0.00358 ± 0.0016
GGAGAGGAUACUAUACAACCUUCUUCCUCA	0.00382 ± 0.0025
GGAGAGGAUACUAUACAACCUACUCCUCA	0.00473 ± 0.0025
GGAGACCUAACUAUACCAACCUACUACCUCA	0.00536 ± 0.0036
GGAGACGAUACUAUACAACCAACUAGCUCA	0.00457 ± 0.0027

Source: the supplement of paper PMC10338343
